ChEMBL document CHEMBL1157539, “Thousands of chemical starting points for antimalarial lead identification” (Nature, 2010)

Each compound was assayed on Plasmodium falciparum (assay: GSK_TCMDC: Inhibition of Plasmodium falciparum 3D7 in whole red blood cells, using parasite LDH activity as an index of growth. Test compounds present at 2uM).
Type: functional
In the case of `N#Cc1ccc(-c2ccc(OCC(O)CN3CCCN(C(=O)C(c4ccc5c(c4)OCO5)N4CCN(C/C=C/c5ccccc5)CC4)CC3)cc2)cc1` (stereo not drawn), the Inhibition is reported as 99%.
`COc1ccc(CNCc2ccc(F)cc2)cc1-c1ccc(OC)c(S(=O)(=O)NCCN2CCCC2)c1.O=C(O)C(F)(F)F` was tested, and the Inhibition was 100%.
`Cc1nc2ccc(NC(=O)Nc3ccnc4ccc(C(F)(F)F)cc34)cc2o1` gave an Inhibition of 89%.
In the case of `COc1ccc(NC(=O)c2ccc(Br)c(C)c2)cc1N1CCN(Cc2ccccc2)CC1.O=C(O)C(=O)O`, the Inhibition is reported as 95%.
`COc1ccc(C2CCC(NCCCCNC(=O)c3ccc(NC(=O)c4ccc(Cl)cc4)cc3)CC2)cc1` (stereo not drawn) gave an Inhibition of 99%.
Compound `Cc1[nH]c(C)c(-c2ccc(-c3ccc(C(F)(F)F)cc3C(F)(F)F)nc2)c(=O)c1Br` has an Inhibition of 97%.
For `Cl.Nc1ncc(-c2ccccc2)cc1-c1nc2cc(Cl)c(F)cc2[nH]1`, the Inhibition was 100%.
In the case of `COC(=O)c1ccc2nc(-c3ccc(C(=O)NC4CCN(Cc5ccccc5)CC4)s3)[nH]c2c1`, the Inhibition is reported as 99%.
`CCCCC1=CC2C(=O)C(C(=O)OC)=CN=C2C=C1OCc1ccccc1` (stereo not drawn) showed an Inhibition of 99%.
`O=C(Nc1ccc(CCN2CCC(c3nc(COCC(F)(F)F)c(-c4ccccc4)o3)CC2)cc1)c1ccc(F)cc1` gave an Inhibition of 86%.
In the case of `CCCCCCNC(=O)c1nn(CCN2CCC(N3CCCC3)CC2)cc1-c1ccc(Cl)c(Cl)c1`, the Inhibition is reported as 100%.
For `C=C(C)C1CC=C(CN2CCCC(n3ccc4cc(NC(=O)c5ccco5)ccc43)CC2)CC1` (stereo not drawn), the Inhibition was 90%.
Compound `CN(Cc1cccc(O)c1)C1CCCN(c2cc(NC(=O)c3ccc(F)cc3)ccn2)C1.O=C(O)C(F)(F)F` (stereo not drawn) has an Inhibition of 91%.
